Rows were chosen to be rich in hits. Some 2.4% of all compounds tested hit in one or more screens of this group.
POLI inh = blocks human DNA polymerase iota activity; actives 1% (n = 390,000); Q9UNA4; Potency, µM (series often up to 115 µM), without a hit: at the top dose activity, negative = inhibition, hits mostly inhibitors; Pol iota fluorescent replication assay, 10 min; AID 588590
Target sequence (Q9UNA4 whole entry, looked up): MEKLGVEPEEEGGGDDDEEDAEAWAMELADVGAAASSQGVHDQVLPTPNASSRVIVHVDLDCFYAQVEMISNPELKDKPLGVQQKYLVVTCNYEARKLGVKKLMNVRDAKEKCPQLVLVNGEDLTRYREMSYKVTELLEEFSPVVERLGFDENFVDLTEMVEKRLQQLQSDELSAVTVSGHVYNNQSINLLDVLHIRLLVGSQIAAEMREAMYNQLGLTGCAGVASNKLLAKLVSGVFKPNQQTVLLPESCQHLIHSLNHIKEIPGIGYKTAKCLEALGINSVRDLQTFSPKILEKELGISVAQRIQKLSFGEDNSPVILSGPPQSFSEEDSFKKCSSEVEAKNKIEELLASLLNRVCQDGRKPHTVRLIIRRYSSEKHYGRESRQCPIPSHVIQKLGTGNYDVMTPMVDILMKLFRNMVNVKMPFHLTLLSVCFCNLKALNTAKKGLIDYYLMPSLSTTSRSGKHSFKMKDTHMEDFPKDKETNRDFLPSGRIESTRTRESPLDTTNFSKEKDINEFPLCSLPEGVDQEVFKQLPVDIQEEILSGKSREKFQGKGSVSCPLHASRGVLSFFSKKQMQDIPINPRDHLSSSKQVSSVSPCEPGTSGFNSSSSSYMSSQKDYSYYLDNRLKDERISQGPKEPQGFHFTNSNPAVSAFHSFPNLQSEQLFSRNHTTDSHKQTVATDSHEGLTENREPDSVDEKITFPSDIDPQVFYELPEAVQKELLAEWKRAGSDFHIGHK
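Pol iota at 10 nM preincubated 15 min with compounds at room temperature; reaction started with fluorescent substrate, 50 nM final. Fluorescence read kinetically at 0 and 10 min; buffer-only wells as negative control.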
TDP1 block = inhibitors of human tyrosyl-DNA phosphodiesterase TDP1; Q9NUW8; recombinant TDP1, AlphaScreen DNA substrate cleavage; Potency, µM (highest dose often 130 µM), for inactives: at the top dose activity change, negative = inhibition, hits mostly inhibitors; actives 0.28% (n = 350,000); AID 485290; note: % is set by controls: 0 for no effect and ±100 for the full control effect; nearly all actives have a fitted effect of over 40% in size
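AlphaScreen read-out: signal falls as enzyme removes the 3' tyrosine-FITC from a 5'-biotinylated DNA oligo (15 nM, 5 min, RT). Enzyme was E. coli-made recombinant Tdp1 at 1 nM, exposed to compound for 15 min beforehand; beads 10 ug/ml, 10 min.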
FEN1 inhibitor = inhibitors of human flap endonuclease 1 | P39748 | Recombinant FEN1 flap cleavage, fluorescence, 15 min | Potency, µM (top dose mostly 114 µM), for the others: at the highest dose activity change, negative = inhibition, actives largely listed as inhibitors | actives 0.35% (n = 390,000) | AID 588795; note: % is set by controls: 0 for no effect and ±100 for the full control effect; nearly all actives have a fitted effect of over 65% in size
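FEN1 at 10 nM, compound pretreatment for 15 min (room temperature), 50 nM final substrate to initiate; endpoint reads at 0 and 15 min; DMSO-only plates used as vehicle background.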
POLB inh = DNA polymerase beta (human) inhibition; Potency, µM (highest dose often 114 µM), for inactives: at the top dose activity change, negative = inhibition, actives largely listed as inhibitors; actives 1.3% (n = 340,000); P06746; AID 485314; Pol beta primer extension/strand displacement, fluorescence kinetic; note: % is set by controls: 0 for no effect and ±100 for the full control effect
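Values derive from four-parameter Hill fits of normalized kinetic data: reads at 0 and 10 min following addition of 50 nM substrate to 10 nM Pol beta preincubated 15 min with compound.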
Pol eta inh-1 = blocks human DNA polymerase eta activity; Q9Y253; recombinant Pol eta, fluorescent DNA replication assay; Potency, µM (highest dose often 114 µM), inactives show top-dose activity change, negative = inhibition, actives largely listed as inhibitors; actives 1.2% (n = 390,000); AID 588591; note: % is set by controls: 0 for no effect and ±100 for the full control effect
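Pol eta (10 nM) was preincubated with compounds for 15 min at room temperature, after which fluorescent replication substrate (50 nM final) was added to start the reaction. Fluorescence was read kinetically at 0 and 10 min.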
Pol kappa inh-1 = DNA polymerase kappa (human) inhibition; AID 588579; purified Pol kappa, fluorescent DNA synthesis assay, 10 min; actives 0.53% (n = 400,000); Potency, µM (series often up to 107 µM), inactives show top-dose activity, negative = inhibition, hits mostly inhibitors; Q9UBT6; note: % is set by controls: 0 for no effect and ±100 for the full control effect
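Inhibition of 10 nM Pol kappa is measured by a fluorescent read-out at 0 and 10 min following addition of 50 nM substrate (final), with a 15-min room-temperature compound preincubation.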
Pol kappa inh-2 = confirmation of human DNA polymerase kappa inhibitors; purified Pol-kappa, fluorescent strand-displacement substrate; Potency, µM, usual class: inhibitors; actives 76% (n = 920); AID 720501; shares compounds with Pol eta inh-1
Pol eta inh-2 = Pol eta (human) inhibition, cherry-pick confirmation | Pol eta primer extension, TAMRA/BHQ fluorescence, 10 min | Potency, µM, hits mostly inhibitors | shares compounds with Pol eta inh-1 | actives 64% (n = 2,600) | AID 720502
Numbers without * were called inactive; ? = inconclusive; nt = not tested or not shown; [ ] = remark or other dose. Calls come from the whole dose curve; as a rule, active = well fitted curve in the direction sought with a large enough effect; inconclusive = small, poorly fitted or top-dose-only effect, or another doubt; inactive = no such curve, though single readings can be large; an effect the other way counts as inactive or inconclusive. Potency is the fitted concentration of half-maximal effect.

SMILES	POLI inh	TDP1 block	FEN1 inhibitor	POLB inh	Pol eta inh-1	Pol kappa inh-1	Pol eta inh-2	others
Cc1cc(C)cc(-n2cccc2/C=C2/C(=N)N3C(=NC2=O)SN=C3S(C)(=O)=O)c1	?	6%	-6%	45µM*	40µM*	-10%	?
Nc1cc2c(cc1[N+](=O)[O-])OCO2	?	nt	-31%	28µM*	45µM*	?	?
Clc1ccc(CCNC(c2nnc(-c3ccccc3)o2)c2ccccc2Cl)cc1 (stereo not given)	7%	-2%	5%	8%	-9%	7%	nt
COc1ccc(-c2nn(-c3ccccc3)cc2/C=C2/SC(=S)N(CCC(=O)O)C2=O)cc1	?	nt	79µM*	32µM*	22µM*	-34%	nt	Pol kappa inh-2=17*
COc1ccccc1N1CCN(Cc2cc3c(cc2[N+](=O)[O-])OCO3)CC1	?	nt	-22%	0%	0%	-8%	nt
N#Cc1c(/N=C/c2ccc(-c3ccccc3C(=O)O)o2)sc2c1CCCC2	?	nt	-21%	28µM*	28µM*	-31%	67*
CCc1ccc(N=C2NC(=O)/C(=C/c3ccc(OCC(=O)O)cc3)S2)cc1	?	nt	?	40µM*	45µM*	?	nt	Pol kappa inh-2=?
Cc1cccc(OCC(=O)OCc2cc(=O)n3nc(-c4cccs4)sc3n2)c1	?	2%	9%	25µM*	?	?	?
CC(=O)OCC1=C(C(=O)O)N2C(=O)C(NC(=O)c3ccc(COc4c(C)cccc4Cl)o3)C2SC1 (stereo not given)	28µM*	?	-20%	13µM*	45µM*	?	43*
CC(=O)OCC1=C(C(=O)O)N2C(=O)C(NC(=O)CCn3nc(C)c(Cl)c3C)C2SC1 (stereo not given)	3%	-14%	-8%	-22%	?	-19%	nt
CCOc1ccc(C2CC(=O)NC(NC(=O)c3ccc(C)cc3)=N2)cc1 (stereo not given)	21%	7%	-5%	3%	-13%	-6%	nt
Cc1ccc(C(=O)N/C(=C/c2ccco2)C(=O)Nc2cccc(C(=O)O)c2)cc1	?	-11%	-32%	1%	22µM*	?	?
COc1ccc(CN(CCO)CCO)cc1[N+](=O)[O-]	12%	3%	14%	45%	6%	6%	nt
CC1=C2C(CCS2(=O)=O)CC2(C1)C(=O)OC(C)(C)OC2=O (stereo not given)	?	-13%	-10%	?	79µM*	?	?
O=C(O)c1cc(S(=O)(=O)O)cc(Nc2c3ccccc3nc3ccccc23)c1O	?	nt	-21%	-7%	22µM*	?	30*	Pol kappa inh-2=17*
O=C(Cn1ncc2c3ccccc3n(Cc3ccc(F)cc3)c2c1=O)NC1CCCCCC1	5%	0%	-17%	41%	-12%	-9%	nt
Cc1noc(NS(=O)(=O)c2ccc(NC(=O)CSc3nc4ccccc4[nH]3)cc2)c1C	-3%	7%	-16%	-7%	-11%	-6%	nt
CCOC(=O)N1CCN(C(=O)Cn2ncc3ccccc32)CC1	?	-8%	-17%	20µM*	?	?	?
O=C(Nc1nc(-c2ccco2)c(-c2ccco2)s1)c1cnccn1	50µM*	-18%[0.505 µM]	-9%	nt	?	?	76*
O=C1c2ccccc2C(=O)c2c(NCc3cccnc3)cccc21	9%	11%	-18%	-2%	-1%	-12%	nt
Cc1ccc(Cl)c(OC(=O)C2CSC3(C)CCC(=O)N23)c1 (stereo not given)	25%	nt	5%	nt	-19%	-22%	nt
O=c1cc(/N=C/c2coc3cc(Br)ccc3c2=O)[nH]c(=S)[nH]1	?	5%	-5%	18%	9%	-20%	nt
CC(=O)Nc1ccc(NC2=C(Cl)C(=O)c3ccccc3C2=O)cc1	-90%	-3%	-21%	0%	-14%	-2%	nt
Cc1ccc(C)n1-c1nc(=S)[nH][nH]1	?	6%	-14%	-2%	45µM*	28µM*	76*
COc1ccc(/C=N/NC(=O)C(=O)/C=C2\NC3(CCCC3)Cc3ccccc32)cc1	3%	3%	-10%	7%	-4%	0%	nt
SMILES	POLI inh	TDP1 block	FEN1 inhibitor	POLB inh	Pol eta inh-1	Pol kappa inh-1	Pol eta inh-2	others
O=C1CSC(c2cccnc2)N1c1ccccc1 (stereo not given)	-4%	-3%	18%	-2%	3%	-16%	nt
COC(=O)c1cc(F)c(S(=O)(=O)N2CCN(S(=O)(=O)c3ccc4c(c3)OCCO4)CC2)cc1F	nt	0%	nt	nt	nt	nt	nt
CCOC(=O)C1CCN(c2cc3c(cc2NC(=O)c2ccccc2)n(C)c(=O)n3C)CC1	34%	4%	12%	5%	-10%	11%	nt
CCc1cccc(N2C(=O)N(CC(=O)NCc3cccc(OC)c3OC)c3ccccc3S2(=O)=O)c1	20%	4%	-5%	4%	-14%	-11%[60.1 µM]	nt
CC(=O)Nc1ccc(/C=C/c2ccnc3ccccc23)cc1[N+](=O)[O-]	16%	nt	-22%	nt	nt	-13%	nt
CCN(c1ccc(NC(=O)COC(=O)/C=C/c2ccco2)cc1)C(C)C	3%	6%	2%	nt	-23%	-5%	nt
O=C(O)c1ccccc1C1=Nc2ccc(O)cc2Oc2cc(O)ccc21	40µM*	12%	-18%	50µM*	?	-20%	nt	Pol kappa inh-2=?
COCCCn1c(Cc2csc(Nc3cccc(Cl)c3)n2)nnc1SCC(=O)OC	22µM*	-2%	-14%	25µM*	20µM*	40µM*	38*	Pol kappa inh-2=17*
CCOC(=O)C1(C)C=C(Nc2ccc(C)cc2)C(=O)N1c1ccccc1 (stereo not given)	20%	nt	-2%	2%	?	-23%	nt
Cc1ccc2c(=O)c3cccc(CC(=O)O)c3oc2c1C	nt	-14%	nt	nt	nt	-2%[60.1 µM]	nt
CC(C)(C)OC(=O)NCCCCC1=CC2=CC(=O)C(C)(O)C(=O)C2=CO1 (stereo not given)	50µM*	6%	-21%	nt	20µM*	79µM*	60*
Cc1ccc(S(=O)(=O)c2nc(-c3ccco3)oc2SC(C)C)cc1	?	8%	-24%	-11%	89µM*	-24%	?	Pol kappa inh-2=?

Compound activity as filed in PubChem BioAssay.
